Hits are enriched below; roughly 12% of the tested compounds scored in any of these assays.
Shiga inhibitor – A qHTS for Small Molecule Inhibitors of Shiga Toxin | inhibition, % at 38.7 µM | 9.2% of 290,000 active | Vero cells, Shiga toxin protein synthesis inhibition reporter | AID 2315, 2010; in the data active means inhibition mostly above about 28%, no sharp cut-off; inactive means mostly below about 43%; further: 0% is about no effect
NS1 inh – qHTS Assay for Inhibitors of Influenza NS1 Protein Function | Potency, µM (highest dose often 46.1 µM), for the others: top-dose activity, positive = more growth | 0.4% of 270,000 active; further: potency means the concentration at half of the fitted maximal effect; actives are rising curves; nearly all actives have a fitted effect of over 50% in size
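In this qHTS, NS1 from influenza A is expressed in budding yeast, where it slows growth. Cells are switched from glucose to 2% galactose medium (pH 6.0, -URA), treated with compound, and growth recovery is read at OD600.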
SARS PLpro yeast – qHTS of Yeast-based Assay for SARS-CoV PLP | Potency, µM (doses to about 32.9 µM), inactives show top-dose activity, positive = growth rescue, actives largely listed as activators | 0.19% of 330,000 active | S. cerevisiae expressing SARS-CoV PLpro, growth rescue | AID 485353, 2010; further: potency means the concentration at half of the fitted maximal effect; 0% is about no effect; nearly all actives have a fitted effect of over 55% in size
CHX counter – Cycloheximide Counterscreen for Small Molecule Inhibitors of Shiga Toxin; AID 2314, 2010; cell reporter, cycloheximide protein synthesis inhibition counterscreen; 12% of 300,000 active; max response, %; in the data active means max response mostly above about 13%, no sharp cut-off; inactive means mostly below about 14%; further: read at 38.3 µM for the half of the compounds with a filed dose; 0% is about no effect
An asterisk follows results filed as active; ? = inconclusive; · = no result shown; + = active, no number. Unless noted, the call rests on the fitted dose curve.

SMILES	Shiga inhibitor	NS1 inh	SARS PLpro yeast	CHX counter
COc1ccc2nc(SCC(=O)Nc3ccc4[nH]c(=O)[nH]c4c3)[nH]c2c1	·	·	-1.5%	·
COc1ccccc1N(C(C)=O)c1nc(C)cc(C)c1C#N	2.2	9.0%	10.9%	-3.0
CC(C)OC(=O)Cn1nnc2c(cnn2-c2ccccc2)c1=O	64.8*	3.7%	3.0%	45.8*
O=C(Nc1cccnc1Cl)c1cc(-c2ccc(F)cc2)on1	13.6	-12.4%	1.4%	10.2
O=C(CSc1nc2ccccc2nc1N1CCCC1)Nc1ccc(Cl)cc1	11.1	-2.7%	-4.6%	-2.0
C=C1C(O)[C@@H]2O[C@]3(CC[C@H](/C=C/C(C)[C@@H]4CC(C)=CC5(O[C@H](C[C@@](C)(O)CO)CCC5O)O4)O3)CC[C@H]2O[C@@H]1C(O)CC(C)[C@H]1OC2(CCCCO2)CCC1C (stereo partly specified)	·	·	-1.7%	·
COc1cc(OC)c(OC)cc1CNCCNC(=O)c1ccco1	-6.0	-16.5%	-0.9%	-3.0
CCC(=O)c1ccc(OCC(=O)N2CCCC2)c(OC)c1	-9.8	9.6%	-0.1%	-3.2
O=C(NNC(=S)NC1CCCCC1)c1sc2ccccc2c1Cl	27.2	-23.0%	?	10.2*
Cc1cc(NC(=O)C(C)C)ncc1NC(=O)c1cccc(F)c1	-0.4	1.9%	0.2%	-1.5
Cc1cccc(NC(=O)CSc2ncnc3sc(C)cc23)c1	36.5	-41.4%	-2.2%	4.0
O=C(N1CCc2ccc(S(=O)(=O)N3CCN(S(=O)(=O)c4ccc5c(c4)OCCO5)CC3)cc2C1)C(F)(F)F	6.4	·	·	7.7
Cc1ccccc1/C=N/NC(=O)CSc1nc2ccccc2o1	93.4*	-5.9%	1.5%	24.5*
Nc1c(C(=O)CSc2nc3ccccc3o2)c(=O)[nH]c(=O)n1C1CC1	·	·	-4.2%	·
CCN(CC(=O)NCc1ccc(F)cc1)C(=O)CCNS(=O)(=O)c1cccc(C)c1	·	·	5.2%	·
CCOc1ccc(Cc2nc(-c3nonc3N)no2)cc1OCC	19.0	0.4%	-1.6%	2.1
COc1ccc(NC(=O)c2ccc(-n3cccn3)c([N+](=O)[O-])c2)cc1	26.8	-4.3%	-1.1%	-0.5
O=C(Nc1ccc(Br)cc1)c1ccco1	15.5	-66.0%	-14.6%	29.8*
O=C(Cc1cccs1)N/N=C/C=C\c1ccccc1[N+](=O)[O-]	84.7*	·	1.9%	32.7*
Cc1nn(CC(=O)c2ccccc2Cl)c(C)c1[N+](=O)[O-]	93.1*	·	-2.2%	47.9*
CC(C)(C)NC(=O)C(c1ccncc1)N(C(=O)Cn1nnc(-c2ccc(F)cc2)n1)c1cccc(F)c1 (stereo unspecified)	55.9	0.7%	0.8%	28.5*
CCN(CC)/[N+]([O-])=N/Oc1cc(O/N=[N+](\[O-])N(C)C)c([N+](=O)[O-])cc1[N+](=O)[O-]	-5.9	·	·	1.2
O=C(Nc1ccc2c(c1)OCCO2)c1coc2ccccc2c1=O	59.7*	-0.8%	-17.7%	47.8*
COc1ccc(/C=C(\C#N)C(=O)Nc2cccc(C)n2)cc1	35.5*	1.4%	7.7%	25.4*
O=C(NCC(c1cccnc1)N1CCN(c2ccccc2F)CC1)c1cccc(Cl)c1 (stereo unspecified)	-17.7	-35.2%	-21.0%	-5.6
SMILES	Shiga inhibitor	NS1 inh	SARS PLpro yeast	CHX counter
COc1cc(OC)cc(-c2nc3ccccc3c(=O)n2OC(=O)c2ccc(Br)cc2)c1	-3.2	-32.1%	?	2.0
CCCOc1ccc(N2C(=O)CC(SCCN)C2=O)cc1 (stereo unspecified)	93.3*	-46.1%	-27.9%	50.2*
COCc1nc2oc3ccccc3c(=O)c2cc1C(=O)OC	45.7*	-0.1%	1.2%	12.0*
CN(C)c1ccc(/C=N/N=C2/NC(=O)/C(=C/c3ccc([N+](=O)[O-])cc3)S2)cc1	54.5*	-14.3%	-4.2%	28.1*
O=C(Nc1ccccc1F)c1ccn[nH]1	46.8*	·	-11.2%	22.3*
CC1=NN(c2cccc(C(=O)O)c2)C(=O)/C1=C\C=C/c1ccccc1	+	·	-6.1%	79.9*
c1ccc(C[n+]2c(-c3ccccc3)csc2Nc2ccccc2)cc1	35.5	-6.2%	-2.8%	15.1*
O=C(Nc1ccc(NC(=O)C2CC2)nc1)c1ccccn1	61.9*	-23.8%	3.4%	18.0*
COc1cc(NC(=O)c2cccs2)c(C(=O)OCC(=O)c2cc(C)n(-c3ccccc3)c2C)cc1OC	66.5*	-2.3%	5.3%	42.7*
COc1ccccc1C(=O)NC1CCCCCCC1	102.0*	-15.0%	6.3%	20.1*
O=C(CSc1ccccn1)Nc1ccc(Br)cn1	66.9	4.1%	-7.6%	21.2*
Cc1nc2ccc(NC(=O)c3cc(Cl)ccn3)cc2s1	81.6*	1.1%	2.2%	61.7*
CCC(=O)Nc1ccc(C(=O)N/N=C/c2ccccc2[N+](=O)[O-])cc1	11.9	-7.5%	-2.6%	5.6
CC1COC2=C1C(=O)C(=O)c1c2ccc2c1CCCC2(C)C (stereo unspecified)	52.6*	·	·	35.5
O=S1(=O)CCC(NC(=S)Nc2ccc3ccccc3c2)C1 (stereo unspecified)	43.0*	2.9%	0.7%	27.1*
Cc1nccn1CCCNC(=O)C1CCC(=O)N(Cc2ccccc2F)C1 (stereo unspecified)	-2.6	-0.5%	-3.4%	-2.5
Cc1ccc(NC(=O)c2cc(C)on2)cc1	62.0	-5.1%	8.3%	55.8*
CCN(CC)S(=O)(=O)c1cccc(C(=O)OCC(=O)c2ccc3c(c2)OCCO3)c1	11.1	10.1%	5.6%	10.2
O=C(NCCc1ccccc1)c1noc2c1CCCCC2	95.8*	-14.5%	-2.7%	34.9*
CC(C)CNC(=S)N1CCN(c2nc(-c3ccc(Cl)cc3)cs2)CC1	-5.0	-9.9%	2.7%	3.7
CCCCOc1ccc(C(=O)NNC(=O)C2C3CCC(C3)C2C(=O)O)cc1 (stereo unspecified)	71.9*	18.8%	-3.9%	39.7*
O=C(Nc1ccc(-c2ccccc2)cc1)c1ccco1	-2.7	·	-11.7%	2.5
Cc1ccc(S(=O)(=O)N(C)CC(=O)O/N=C(\N)c2cccc(Br)c2)cc1	-29.1	-14.3%	13.9%	-1.7
Cc1ccc(OCCCCn2ccnc2)c(Cl)c1	39.8*	-8.0%	-2.8%	27.1*
c1ccc2sc(Nc3nc4cc5c(cc4s3)OCO5)nc2c1	116.7*	8.4%	-47.8%	119.4*
SMILES	Shiga inhibitor	NS1 inh	SARS PLpro yeast	CHX counter
Cc1nc2ccc(NC(=O)c3ccc(Cl)nc3)cc2s1	23.9	-6.3%	1.9%	18.4*
O=C(CCCc1cccs1)Nc1nc2c(s1)CCCC2	30.1*	-35.7%	-21.0%	57.4*
COc1ccc(NC(=O)c2ccccc2OCc2ccc(F)cc2)c(OC)c1	30.0	-32.5%	1.2%	13.3
COc1ccccc1NC(=O)Nc1ccc2c(c1)OCCO2	122.0*	-19.0%	1.7%	24.0*
CCOc1ccc(-c2nc(CCl)cs2)cc1OC	40.5	-3.5%	-0.4%	16.9*
Cc1cccc2cc(CN(Cc3nnnn3Cc3ccco3)C3CCCC3)c3nnnn3c12	29.4*	-0.4%	-14.0%	10.4
COC(=O)c1cnn(-c2nc(-c3ccccc3)cs2)c1N	40.1*	0.0%	-1.6%	41.8*
CCCN(C(=O)COC(=O)c1[nH]c(C)c(C(=O)OC)c1C)c1c(N)n(Cc2ccccc2)c(=O)[nH]c1=O	·	·	3.5%	·
COc1ccc(C2=CCN3CCCCC3C2)c(-c2ccc(OC)c(OC)c2)c1 (stereo unspecified)	·	·	-0.4%	·
Cc1noc(C)c1-c1ccc2ncnc(NCc3cc(F)cc(F)c3)c2c1	4.3	·	·	-2.1
COC(=O)C(Cc1ccc(O)cc1)N1Cc2ccccc2C1=O (stereo unspecified)	42.1*	-0.1%	0.0%	40.7*

Bioassay records: PubChem BioAssay, National Center for Advancing Translational Sciences (NCATS)
